Article PMC13494018

B1: design_596_3e5f537c-0703-45f0-993f-ff416531349a_642_dldesign_0_cycle1_af2pred (protein)
chain: SLEENYELAKRVAEAAKEAGKEAKKAGPELAPIGEKAEKEAKELLKEAELAYKDPSYIPEAGKEAQKALEAKAEADWAIAQYK
B2: design_596_3e5f537c-0703-45f0-993f-ff416531349a_988_dldesign_0_cycle1_af2pred (protein)
chain: VEKVAKEAKKAAKEARKEAKKTKDGKAAQELLEAASEAEGYAILAEKDPKYAPKAKEAAKKAKELVEKVKKE
B3: design_596_3e5f537c-0703-45f0-993f-ff416531349a_666_dldesign_0_cycle1_af2pred (protein)
chain: SEEGKKKVEEAKKRAEKAKKKAKEAIKKSKEEGKAAVYSLLGIAESFKLLAKAMAKTDPEAGKKIKEVAEEAEKKAKELLEEVEK
B4: design_376_bf9d4634-8475-4fdb-a175-1db49a23bdcd_2363_dldesign_0_cycle1_af2pred (protein)
chain: AEEEAKQKELIKEMARHIQEAREYRNAAEKLPEKKEEYVKKALEHVEKALEAAEELIKNPKYKEYGEKGKKRAEEVRKKIEEVK
B5: design_376_bf9d4634-8475-4fdb-a175-1db49a23bdcd_1954_dldesign_0_cycle1_af2pred (protein)
chain: MTAEEAIKKIEEAAEKASKELKEIGKKNPAVAAYAKAASERVKRRAKRAIKEIKEKGLTGVQAEGLAEAASYFAEDQAENAKKKAEEA
B6: design_596_3e5f537c-0703-45f0-993f-ff416531349a_8_dldesign_0_cycle1_af2pred (protein)
chain: EEEEREKVIKKAKEVLDRNGKKALEYAKIVPEVAPEVEKTIKESRAEIEKAAGLSLEEAQKAAAAAVHKVQELRAEAYFLAEKKK
B7: design_376_bf9d4634-8475-4fdb-a175-1db49a23bdcd_2229_dldesign_0_cycle1_af2pred (protein)
chain: MAEKIKKAITEAREKYADARGYAYAAKKDPKFLPEAVKAADAAAAAWEALAKLDPANKAIYDANAAKAKAIGDAAKAAL
B8: design_376_bf9d4634-8475-4fdb-a175-1db49a23bdcd_2428_dldesign_0_cycle1_af2pred (protein)
chain: MEEAIKKLKEIAKKLKELSKEAEKLAKEYPKVKNEALKVSGYAETAADQAESALKNKEKAAEAAKWAEKRLEKVEKDLKEVKKKAK
B9: design_596_3e5f537c-0703-45f0-993f-ff416531349a_512_dldesign_0_cycle1_af2pred (protein)
chain: DADTIRAASKALKAAGKDPKTAPLAKEAKEALFKGLEYENKDPKKAAEYYKKAAELLRKLAEKAEAKEELLKVAEELEKKAEELKKK
B10: design_376_bf9d4634-8475-4fdb-a175-1db49a23bdcd_2251_dldesign_0_cycle1_af2pred (protein)
chain: GAASAAEEAKGHAIAAEAYALSGKKKEEALEDAKKAGEYAKKATPEYQAAVKKLFEKKVERVKAKPESAETAEKMKALFEEVVA
B11: design_596_3e5f537c-0703-45f0-993f-ff416531349a_566_dldesign_0_cycle1_af2pred (protein)
chain: DKLVEEAKKAAEEAEKLLDKAIKVSPKAAAEAATAYALYENALSAAESGSATEEEVKAQLEKGKEKLKKAKEIMKKEEEKK
B12: design_376_bf9d4634-8475-4fdb-a175-1db49a23bdcd_2333_dldesign_0_cycle1_af2pred (protein)
chain: SEIAEKLAEWAEKAKASTREEAKAILDELLADEETKEYAELALEIVKDIAGEDAPAEAIGLALRIASDAAEA
B13: design_596_3e5f537c-0703-45f0-993f-ff416531349a_46_dldesign_0_cycle1_af2pred (protein)
chain: KYKELLKKAKELYEKAIAAAGDPAKAAAELKKANAAFTDALAEARAESKENFKKVRKEYGELKAKYEAAKAAA
B14: design_596_3e5f537c-0703-45f0-993f-ff416531349a_508_dldesign_0_cycle1_af2pred (protein)
chain: KEKIQKEGLKEIEKIAEEGIKEAKKYAEEGKYEEAKKIAKEALEKMREKAKELGEKVGEEAQKQGAKIIQKAREELSEYVQKAKLKK
B15: design_596_3e5f537c-0703-45f0-993f-ff416531349a_1819_dldesign_0_cycle1_af2pred (protein)
chain: HAATVKAVAAEAKELAEEKIKAMKENAKDEEGIKLAVNSMKRFADNDAKLGPEAGAAAKAEYEKVEKAAKEIIKEAKA
B16: design_596_3e5f537c-0703-45f0-993f-ff416531349a_1302_dldesign_0_cycle1_af2pred (protein)
chain: KEKLIEEAKKEAKEVVEKAKAILKSKAKEGKLEEGIKEAANLLQEFQQKLTEISFENPEVKEDMEKIFKEARDELKAEIEAAKAA
B17: design_376_bf9d4634-8475-4fdb-a175-1db49a23bdcd_2125_dldesign_0_cycle1_af2pred (protein)
chain: SPYQKKLEEEAEEIIARARKLAEEAREAAKKAGPKIKSLADEAISYAAIARSLARDGVKYGEKYLELAKEELAKAEELAKEAVKLAKE
B18: design_596_3e5f537c-0703-45f0-993f-ff416531349a_1052_dldesign_0_cycle1_af2pred (protein)
chain: GEEKLKEAKKEAEKKLEELKKKGKEVGPEAVKIVEKAKERIEKKYKEAEKMKNKEAGALSFEEFAKDAIEAAKKQIEKLAKEKA
B19: design_596_3e5f537c-0703-45f0-993f-ff416531349a_1315_dldesign_0_cycle1_af2pred (protein)
chain: SITYKNKALAYLEAAKHALEVAKKNVGDLEKVKKAYEQAKKFVEKALEYASKVTPEFLAEAKAESEKILAEMEKVLKEAE
B20: design_596_3e5f537c-0703-45f0-993f-ff416531349a_1329_dldesign_0_cycle1_af2pred (protein)
chain: MEASEELRKAIKYARELGEKGTEEHKKLAAEAVFYASSDPEKAIALLKEVAKDPKVKELAEKAIEHIKKLAEL
B21: design_376_bf9d4634-8475-4fdb-a175-1db49a23bdcd_2226_dldesign_0_cycle1_af2pred (protein)
chain: KYKEEAKKKTEEELEKAAKAVSKENAPKVEKVKKEALKALEEDFSKAAEIIRNFAKEEKENHDVVKKYAAKASEALYEARAAKEVEER
B22: design_596_3e5f537c-0703-45f0-993f-ff416531349a_73_dldesign_0_cycle1_af2pred (protein)
chain: AEKEKEAQKLLEEMVEYGEKKAKEAEKLNPKAGERIRRARERYEKYAKDPEKAKQYVEALKEYADHVVEAAKK
B23: design_376_bf9d4634-8475-4fdb-a175-1db49a23bdcd_2272_dldesign_0_cycle1_af2pred (protein)
chain: AEEYLKEAKKYLEEAKKVAEKNPKAKPAYERGKKKYEEYLKKAKETGDYEEYAKKAYIAADQALEHAEFIAK
B24: design_596_3e5f537c-0703-45f0-993f-ff416531349a_232_dldesign_0_cycle1_af2pred (protein)
chain: LKAEAAEKSAEARELIAEAETLAKNIKNLSKEEAKEALKVAEEALKKAKEAAKLMAKVGEEELGKKLLERAKKAYKETKEAVKKKLK
B25: design_596_3e5f537c-0703-45f0-993f-ff416531349a_778_dldesign_0_cycle1_af2pred (protein)
chain: AAAEEEKEQKEKLEEVKELAKKMVEEVKEYAKKTTVEEAKKYLDEKKKELFKYAREKVGYEGVEEAVEAYGEARTAILKLEKN
B26: design_596_3e5f537c-0703-45f0-993f-ff416531349a_1299_dldesign_0_cycle1_af2pred (protein)
chain: MSKKLTEALSAFNKAAAAAAKLIDEEAKKDPKKAAEVKKLLAKAVYEIDNPEKAAAYLEAAAKAATDAATKAELNAAAAEAKKLGEL
B27: design_376_bf9d4634-8475-4fdb-a175-1db49a23bdcd_2406_dldesign_0_cycle1_af2pred (protein)
chain: HMEELEKLLKEAEKAAKEAAEAYKKDPAEGKKWASKARDLSIEAISLDPSAYEKAKEIAEKVAEVDPEAGKKIKAILERTYEALKRA
B28: design_596_3e5f537c-0703-45f0-993f-ff416531349a_1686_dldesign_0_cycle1_af2pred (protein)
chain: MDEEIKKKAIEIAQKALEAAAEYEAKAIRTGDEESKKKAEELRELAKKIREALKEGNIEEAKKYAEKAKKLIEEA
B29: design_596_3e5f537c-0703-45f0-993f-ff416531349a_1289_dldesign_0_cycle1_af2pred (protein)
chain: MNDALAAESYGEGLVEDAEKEAKEAIEKGASPEELKKVAKKARERAERVRRYAERRAKEAENSEEVLAAGEKAVKKLEEIAKELEKAA
B30: design_596_3e5f537c-0703-45f0-993f-ff416531349a_466_dldesign_0_cycle1_af2pred (protein)
chain: EEERTKLIKEASDLRREAIALLREAGKAADPATAGAAVFAIPDLEAFTAAAAAAAKAYPELAATWEAAAAKATASHAAVEKAEKL
B31: design_376_bf9d4634-8475-4fdb-a175-1db49a23bdcd_2407_dldesign_0_cycle1_af2pred (protein)
chain: MEEEEKKKKEEAKKLAKELGNLLIEAFDADVEDEEKGEEKLKEAKKLAKELKKLDPELGKKAEKRIKRFEESMKIAKELKEK
B32: design_596_3e5f537c-0703-45f0-993f-ff416531349a_533_dldesign_0_cycle1_af2pred (protein)
chain: SAITEQNKKEALAERAKHVGEAAVKQAKAHAGDVAYIEKLQKQALEAGKKANEEGKKAAEAAAKEIAKIAAQAKAAK
B33: design_376_bf9d4634-8475-4fdb-a175-1db49a23bdcd_2064_dldesign_0_cycle1_af2pred (protein)
chain: SEKEEIIKRAKEVAERARKVAAEAKEIGPAALPVLNKATEARALANAARDLAEAGGNLEVAKEVLKEAEELLKKAEEELKKLKKE
B34: design_596_3e5f537c-0703-45f0-993f-ff416531349a_338_dldesign_0_cycle1_af2pred (protein)
chain: GSMEEKKKKEVEEAEKEAEKILEKAKKEAEKAAKKSPAQAVEVALEALSELKYLGSKYPEKAEEFEKRGRELVEEYKKKAE
B35: design_596_3e5f537c-0703-45f0-993f-ff416531349a_1683_dldesign_0_cycle1_af2pred (protein)
chain: EEEKRREAAERLRELAKKALEDVENAPEYLEEAAREAEKVGDYTTAVLLEQLAEDVRKASPEEAVKFVRAGAERALRSAERLL
B36: design_596_3e5f537c-0703-45f0-993f-ff416531349a_1563_dldesign_0_cycle1_af2pred (protein)
chain: AEKHLKEAKKLAEEAKKLAEEAEKDPSTAPEKAKKAEEAARKAREEAKKAAEADPSVAPEAAKAAQEAYEARAVAEAVANRYLK
B37: design_376_bf9d4634-8475-4fdb-a175-1db49a23bdcd_2298_dldesign_0_cycle1_af2pred (protein)
chain: GLEEKAKKAVEKAKEYLKKAKAAMEKGDYKSALAYAEQAIHAATAAIKIAKEDPSLKELEEEAKKILEEAKKLLEEAEKKL
B38: design_376_bf9d4634-8475-4fdb-a175-1db49a23bdcd_2270_dldesign_0_cycle1_af2pred (protein)
chain: SMAREKARKESEELRELVKKAREIAKEAKEKAKEKGPEAQKIAKEAAKEAAKAVWYFPDKEKSEKALQKAEELLKEI

Molecular target: VTCN1, Q7Z7D3
Sequence (Q7Z7D3 whole entry): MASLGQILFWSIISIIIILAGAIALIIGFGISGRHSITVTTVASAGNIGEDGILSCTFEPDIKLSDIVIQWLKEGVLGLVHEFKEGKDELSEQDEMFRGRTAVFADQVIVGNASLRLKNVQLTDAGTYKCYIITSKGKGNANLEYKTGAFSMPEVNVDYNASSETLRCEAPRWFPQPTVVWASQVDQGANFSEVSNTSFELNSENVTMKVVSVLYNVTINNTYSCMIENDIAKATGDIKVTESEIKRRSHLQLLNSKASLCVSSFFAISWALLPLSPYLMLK

Binding in a display sort, inactive:
B1 not found
B2 not found
B3 not found
B4 not found
B5 not found
B6 not found
B7 not found
B8 not found
B9 not found
B10 not found
B11 not found
B12 not found
B13 not found
B14 not found
B15 not found
B16 not found
B17 not found
B18 not found
B19 not found
B20 not found
B21 not found
B22 not found
B23 not found
B24 not found
B25 not found
B26 not found
B27 not found
B28 not found
B29 not found
B30 not found
B31 not found
B32 not found
B33 not found
B34 not found
B35 not found
B36 not found
B37 not found
B38 not found
